Compound activity as filed in PubChem.
ALDH1A1 inh: blocks purified human ALDH1A1 activity; P00352; Purified ALDH1A1, NADH fluorescence, propionaldehyde substrate; Potency, µM (highest dose often 75.3 µM), inactives show at the highest dose activity, negative = inhibition, hits mostly inhibitors; hit rate 7.3% among 220,000; AID 1030;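 note: potency is the fitted concentration of half-maximal effect; plate controls were no enzyme wells and a reference inhibitor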
KDM4E inh: blocks human JMJD2E demethylase activity. B2RXH2. JMJD2E catalytic domain, FDH-coupled NADH fluorescence (FDH is formaldehyde dehydrogenase). Potency, µM (titrated, usually from 57.1 µM), inactives show top-dose activity change, negative = inhibition, usual class: inhibitors. hit rate 1.6% among 230,000;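 note: potency is the fitted concentration of half-maximal effect; 0% = wells with enzyme and -100% = buffer wells without enzyme; nearly all actives have a fitted effect of over 50% in size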
Target sequence (B2RXH2 1-337 limits assumed): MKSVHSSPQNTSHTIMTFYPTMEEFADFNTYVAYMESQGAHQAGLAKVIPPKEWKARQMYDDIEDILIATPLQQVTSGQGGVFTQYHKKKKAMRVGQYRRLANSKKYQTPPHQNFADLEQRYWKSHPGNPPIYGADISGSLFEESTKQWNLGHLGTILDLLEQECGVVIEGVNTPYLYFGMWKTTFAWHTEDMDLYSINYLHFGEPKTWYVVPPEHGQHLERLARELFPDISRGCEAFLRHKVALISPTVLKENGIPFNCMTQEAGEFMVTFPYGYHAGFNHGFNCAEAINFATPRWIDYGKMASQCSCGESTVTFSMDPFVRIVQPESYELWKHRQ
Sfp inh: Sfp phosphopantetheinyl transferase inhibition; Biochemical Sfp PPTase activity, qHTS; Potency, µM, for the others: largest response in the series, negative = inhibition, actives largely listed as inhibitors; hit rate 3.5% among 310,000; AID 1490; active = well fitted curve in the direction sought with a large enough effect; inconclusive = small, poorly fitted or top-dose-only effect, or another doubt; inactive = no such curve, though single readings can be large; an effect the other way counts as inactive or inconclusive;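 note: the enzyme is Sfp with the accession as filed and its product quenches rhodamine fluorescence; potency is the fitted concentration of half-maximal effect; 0% = enzyme reaction without inhibitor and -100% = no enzyme wells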
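Compounds were incubated with enzyme (final 15 nM) for 15 min at room temperature before substrate addition started the reaction. Fluorescence at 525 nm excitation, 598 nm emission was recorded immediately and after 30 minutes.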
FBPA coupling cs: coupling enzyme interference in Giardia aldolase counter-screen | AID 2472 | hit rate 0.67% among 290,000 | activity change, negative = inhibition, % at 58.2 µM, hits read low | coupling enzyme system counterscreen, AmpLite Red fluorescence; in the data active = activity change below about -30%
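Fluorescence at 525 nm excitation and 598 nm emission measured inhibition of the coupled detection system without aldolase. Compounds (at 57.5 uM final) were preincubated 10 min at room temperature with coupling enzyme reagent before a 20 min substrate/AmpLite Red step.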
GoLoco inh red: blocks human Gai1 binding to RGS12 GoLoco peptide, red readout | P63096 | Gai1:RGS12 GoLoco peptide FP, rhodamine, 10 min | Potency, µM (titrated, usually from 61.6 µM), inactives show at the top dose activity, negative = inhibition, actives largely listed as inhibitors | hit rate 0.44% among 230,000; active = well fitted inhibition curve with a large enough effect, not every such curve was filed as active; inactive = no such curve, though single readings can be large or run the other way; note: potency is the fitted concentration of half-maximal effect; nearly all actives have a fitted effect of over 30% in size
NPSR antag: neuropeptide S receptor (human) antagonism, cAMP; Potency, µM (titrated, usually from 38.3 µM), inactives show top-dose activity change, negative = inhibition, hits mostly inhibitors; Q6W5P4; CHO-NPSR cells, cAMP TR-FRET, antagonist mode; hit rate 1% among 220,000; active = well fitted curve in the direction sought with a large enough effect; inconclusive = small, poorly fitted or top-dose-only effect, or another doubt; inactive = no such curve, though single readings can be large; an effect the other way counts as inactive or inconclusive; note: potency is the fitted concentration of half-maximal effect; nearly all actives have a fitted effect of over 50% in size
Target sequence (Q6W5P4 whole entry, looked up): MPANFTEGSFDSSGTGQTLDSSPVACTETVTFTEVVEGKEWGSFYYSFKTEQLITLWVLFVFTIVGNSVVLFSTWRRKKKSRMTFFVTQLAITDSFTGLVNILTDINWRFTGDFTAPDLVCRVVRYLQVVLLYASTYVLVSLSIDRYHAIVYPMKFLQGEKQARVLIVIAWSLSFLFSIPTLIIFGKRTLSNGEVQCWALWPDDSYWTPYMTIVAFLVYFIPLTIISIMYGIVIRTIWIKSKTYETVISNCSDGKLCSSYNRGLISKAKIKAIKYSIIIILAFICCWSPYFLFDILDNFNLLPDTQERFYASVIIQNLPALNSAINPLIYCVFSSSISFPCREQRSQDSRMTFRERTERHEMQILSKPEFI
The depositor's hits bear a star; ? = inconclusive; / = no result given; ! = not active in a repeat; [ ] = another dose, or the depositor's remark. Shown are actives, neighbours in structure and some others; about 8.5% of the full set was active somewhere. Unless noted, calls come from the whole dose curve; as a rule, active = well fitted inhibition curve with a large enough effect (not every such curve was filed as active); inconclusive = small, poorly fitted or top-dose-only effect, or another doubt; inactive = no such curve, though single readings can be large or run the other way. Unless noted, % is set by controls: 0 for no effect and ±100 for the full control effect.

SMILES | ALDH1A1 inh | KDM4E inh | Sfp inh | FBPA coupling cs | GoLoco inh red | NPSR antag
C=C1c2c(Cl)ccc(O)c2C(O)=C2C(=O)[C@]3(O)C(O)=C(C(N)=O)C(=O)C(N(C)C)C3C(O)C12 (stereo not given in full) | ? | ? | -49% | -12 | -8% | /
Cc1ccc(CN2CC(C(=O)Nc3ncccc3C)CC2=O)cc1 (stereo not given) | / | / | 3% | 2 | / | /
Cc1ccc(-n2c([O-])nc(-[n+]3ccccc3)c2C=O)cc1 | 8.9µM* | ? | 11% | -5 | 1% | -13%[46.1 µM]
CCC(=O)/C=C1\Sc2ccc(OC)cc2N1CC | ? | ? | 50µM* | -7 | -2% | ?
CCOC(=O)c1ccc2c(c1)nc(SCC(=O)N1CCCCC1)n2CC | ? | -16% | 10% | 1 | 6% | ?
NC(=O)c1cc([N+](=O)[O-])ccc1NCCc1ccccc1 | / | / | 0% | -3 | / | /
CC1CCN(S(=O)(=O)c2cn(CC(=O)Nc3ccc(C#N)cc3)cn2)CC1 | / | / | 11% | / | / | /
COc1ccc(S(=O)(=O)n2nc(-c3ccc(Cl)cc3)cc2N)cc1OC | 89µM* | -3% | -2% | 0 | -9% | -13%[46.1 µM]
Cc1ccc2cc(C#N)c(NCCCNC(=O)C3CCCO3)nc2c1 (stereo not given) | ? | ? | 79µM* | -35* | 2% | -4%[46.1 µM]
COc1cc(OC)cc(C2=NCCN2)c1 | 5% | ? | 20% | 2 | 8% | 22%
COc1cccc(/C=N/n2c(-c3cc(C)[nH]n3)n[nH]c2=S)c1 | / | -5% | ? | 1 | 6% | -42%
O=C1c2c(O)cc(O)cc2OC(c2ccc(O)c(O)c2)C1O (stereo not given) | -6% | 8.9µM* | -7% | 1 | -36% | -7%[46.1 µM]
Cc1ccc(S(=O)(=O)/N=C(/Nc2ccc3[nH]c(=O)[nH]c3c2)c2ccc(F)cc2)cc1 | 8.9µM* | 6% | 20% | -4 | -3% | 11%
CN(C)S(=O)(=O)c1ccc(Cl)c(NC(=O)COC(=O)CCSc2ccccc2)c1 | 25µM* | -3% | 5% | -1 | 6% | 6%
Cc1ccc(/C=N/N2CCN(c3ccccn3)CC2)o1 | / | -4% | 4% | 0 | 4% | -2%
CC1=CC(=O)c2ccccc2C1=O | 14µM*! | -29% | ? | -33*! | 5% | 8%
CN(C)c1cccc2c1c(NS(=O)(=O)c1cn(C)cn1)nn2C | / | / | 32µM* | / | / | /
N#C/C(=C\c1ccc([N+](=O)[O-])cc1)c1nc(C2CC2)cs1 | -1% | -7% | -9% | 0 | 6% | -6%
O=C(Cc1ccccc1)NCC(=O)OCC(=O)c1cccc([N+](=O)[O-])c1 | 16% | -4% | 12% | 1 | -6% | 36%
COCCn1c(C)cc(C(=O)COc2ccc(C)nc2[N+](=O)[O-])c1C | 10µM* | -8% | -17% | -7 | 6% | 17%
Cc1cc(=O)c2c(O)c3c(O)cc(=O)c4c3c3c(cc(O)c1c23)C(C)(C)C=4O | 1% | -4% | 56µM*! | 6 | 0.63µM* | /
O=C(NCC1CCOCC1)C1CCC(=O)N(Cc2cccc(C(F)(F)F)c2)C1 (stereo not given) | / | / | 13% | / | / | /
O=c1c(NCCc2ccc(Cl)cc2)c(-c2ccccc2)c1=O | / | / | 28% | -2 | / | /
C=C(C(=O)c1ccccc1)C(C)C(=C)C(=O)c1ccccc1 | -2% | 11% | 11% | 9 | 1% | 10µM*
O=C(Nc1ccc(Nc2ccccc2)cc1)C(Cl)Cl | 13µM* | -10% | -10% | 0 | 18% | -30%
SMILES | ALDH1A1 inh | KDM4E inh | Sfp inh | FBPA coupling cs | GoLoco inh red | NPSR antag
COc1ccc(-c2cc(C(=O)NCC3CCCO3)c3ccccc3n2)cc1 (stereo not given) | ? | ? | -12% | 1 | -5% | 5%
CN1CCN(/N=C/c2nc(-c3ccccc3Cl)n3ccccc23)CC1 | -6% | -29% | 14% | 2 | 2% | -27%[46.1 µM]
COc1cc(OC)c(NC(=O)c2csc(C)c2)cc1Cl | / | / | -1% | -9 | / | /
O=C(CNCC1CCCO1)NCc1ccco1 (stereo not given) | ? | 6% | 45µM* | 2 | -22% | -29%
O=C(NC(=S)Nc1nc(-c2ccccc2)cs1)c1ccco1 | 14µM* | 7% | 50µM* | 0 | 12% | -33%
O=C(NCCc1ccccc1)C1CCN(S(=O)(=O)c2ccc(-n3cnnn3)cc2)CC1 | 14µM* | -4% | -1% | -1 | -10% | -19%[46.1 µM]
C=CCN=C1NN=C(c2ccc3c(c2)OCCO3)CS1 | 20µM* | ? | 1% | 1 | 4% | -18%
COc1cc(/C=N/Nc2ccccn2)cc(OC)c1O | -9% | -12% | 35µM* | -1 | 8% | -5%
O=C(NCCc1ccncc1)c1ccc2nc(Cc3cccc(Cl)c3)oc2c1 | / | / | 4% | / | / | /
COc1cccc(C(c2c(C)[nH]n(-c3ccccc3)c2=O)c2c(C)[nH]n(-c3ccccc3)c2=O)c1OC | 3.5µM* | ? | -14% | -2 | -2% | 8%
Clc1cccc(-c2nn3c(-c4ccncc4)nnc3s2)c1 | 3% | 8% | 9% | 0 | 4% | -4%[46.1 µM]
CS(=O)(=O)N(CC(=O)Nc1ccc(Br)cc1)C1CCCCC1 | / | / | 19% | 2 | / | /
CCCCC(=O)NC(=S)Nc1nnn(CCC)n1 | 0.5µM* | -1% | 14µM* | -5 | -5% | -43%
Cn1c(SCC(=O)N2CCCc3ccccc32)nnc1-c1ccccc1 | 25µM* | -21% | 0% | -8 | -7% | -9%[46.1 µM]
O=C(/C=C1\NC2(CCCC2)Cc2ccccc21)C(=O)N/N=C/c1ccc(O)c(O)c1 | 4% | -3% | 3% | 1 | 29% | 13µM*
COCCOc1ccc(C(F)(F)F)cc1NC(=O)COC(=O)C12CC3CC(CC(O)(C3)C1)C2 | / | / | 5% | 4 | / | /
Clc1ccccc1-c1nc(/C=N/N2CCOCC2)c2ccccn12 | 40µM* | ? | 89µM* | -9 | 1% | -22%
COC(C[C@H]1O[C@H]1C(=O)COCc1ccccc1)OC | / | 5% | 9% | -1 | 8% | 23%
CN(C)S(=O)(=O)c1ccc2c(c1)nc(CCC(=O)Nc1ccc(N3CCOCC3)cc1)n2C | -1% | -1% | 5% | -1 | 13% | 16%
Cc1ccc(SCCC(=O)OCn2nnc3ccccc3c2=O)cc1 | 15µM* | 6% | ? | 0 | -9% | 2%
[O-]/[N+](=C\c1ccncc1)c1ccc(Br)cc1 | 1.1µM* | -6% | ? | -6 | 0% | -2%
COC(=O)c1sc(NC(=O)CSc2n[nH]c(N)n2)c(C(=O)OC)c1C | 0% | 5% | -4% | 0 | 6% | -22%
Fc1cccc(Cl)c1CNCc1cccnc1 | / | / | 12% | 1 | / | /
CCOC(=O)c1oc2cccc(OCC(O)CNC(C)C)c2c1C (stereo not given) | ? | ? | 28µM* | -76* | -10% | 12%[46.1 µM]
Cc1ccc(S(=O)(=O)/N=C(/NC(=S)Nc2cccc(C)c2)c2ccccc2)cc1 | 13µM* | -5% | 50µM* | 1 | -1% | -10%[46.1 µM]
